Measurements from PubChem BioAssay (EPA / NIEHS).
Values joined by “and” are separate entries in the source; they are usually repeats but may differ in a detail not shown here. Equal entries are not always repeated. Records with an inconclusive call do not appear. Active and inactive are the calls of the source. Rule for the calls: active = hit-call score of the fitted dose curve at least 0.9, where 1 is the maximum; inconclusive = response in the unintended direction; inactive = score below 0.9.

system: turtle Estrogen Receptor (ESR1), gene 101933533; assay: ATG_trERa_XSP1: Attagene TRANS-FACTORIAL Multi-Species (XSP1) HepG2 Assay for turtle Estrogen Receptor (ESR1) (AID 2283781)
Description: ATG_XSP1_multi-species_TRANS is a cell-based, multiplexed assay created by modifying the existing Attagene TRANS-FACTORIAL system to include a panel of nuclear receptors from some or all the following species: human (Homo sapiens), mouse (Mus musculus), frog (Xenopus laevis), zebrafish (Danio rerio), chicken (Gallus gallus), and turtle (Chrysemys picta). The ECOTOX-FACTORIAL format uses HepG2, a human liver cell line, with measurements taken at 24 hours after chemical dosing in a 24-well plate. Xsp1 included 3 nM 6-alpha-fluorotestosterone to partially stimulate the androgen receptor.ATG_trERa_XSP1 is one of 29 assay components measured or calculated from the ATG_XSP1_multi-species_TRANS assay. It is designed to make measurements of mRNA induction, a form of inducible reporter, as detected with fluorescence intensity signals by Reverse transcription polymerase chain reaction (RT-PCR) and Capillary electrophoresis technology.The assay endpoint ATG_trERa_XSP1 was analyzed in the positive analysis fitting direction relative to DMSO as the negative control and baseline of activity. Using a type of inducible reporter, measures of mRNA for gain-of-signal activity can be used to understand the reporter gene at the transcription factor-level as they relate to the gene ER. Furthermore, this assay endpoint can be referred to as a primary readout, because this assay has produced multiple assay endpoints where this one serves a reporter gene function. To generalize the intended target to other relatable targets, this assay endpoint is annotated to the nuclear receptor intended target family, where the subfamily is steroidal.
Human liver HepG2 cells are transiently transfected with multiple reporter transcription units (MRTUs) in 6-well plates using FuGene 6 reagent (Roche; 3 ml FuGene/1 mg DNA). The MRTU constructs are regulated by a cis-regulating element (promoter). […] A major difference between the CIS and TRANS system is that in CIS activities of endogenous TFs are measured, whereas the TRANS assay evaluates changes in activities of exogenous, chimeric NR-Gal4 proteins. […] At the end of 24 hour incubation, total RNA was isolated using TriZol reagent (Invitrogen). The isolated RNA is then reverse-transcribed using oligo(dT) primer and Mo-MLV reverse transcriptase (Invitrogen) with DNAse I (Ambion) treatment for 30 min. The one-tenth of the produced cDNA was amplified by PCR using Taq DNA polymerase (Invitrogen) and two reporter sequence-specific primers. The PCR products were fluorescently labeled by primer extension with 6-arboxyfluorescein (6-FAM) 5'-labeled reporter sequence-specific primer (2 min at 95 C, 20 s at 68 C and 10 min at 72 C) and these products were digested with 5U of HpaI (New England Biolabs) for 2h at 37 C. The fragments were purified using Qiaquick PCR columns (Qiagen), analyzed on an ABI 3130xL genetic analyzer (Applied Biosystems) with peak positions identified by using a set of X-rhodamine (ROX)-labeled MapMarker1000 molecular weight standards (BioVentures). The raw capillary electrophoresis data was processed using Attagraph software (Attagene).

Row | Compound | AC50
1 | C[C@]12CCC(=O)C=C1CC[C@@H]1[C@@H]2CC[C@]2(C)C(=O)CC[C@@H]12 | 4.61 nM (active) and 4.8 nM (active)
2 | CC(C)(c1ccccc1)c1ccc(O)cc1 | 412 nM (active)
3 | Oc1ccc(C(c2ccc(O)cc2)(C(F)(F)F)C(F)(F)F)cc1 | 109 nM (active) and 71.2 nM (active)
4 | C[C@]12CCC(=O)C=C1CC[C@@H]1[C@@H]2CC[C@@]2(C)[C@H]1CC[C@]2(C)O | 1.76 nM (active)
5 | Clc1ccc(C(c2ccccc2Cl)C(Cl)(Cl)Cl)cc1 (stereo unspecified) | 713 nM (active)
6 | ClC(Cl)=C(c1ccc(Cl)cc1)c1ccc(Cl)cc1 | 5500 nM (active)

system: not listed separately; assay: ACEA_ER_AUC_viability: ACEA Biosciences xCELLigence Real-Time Cell Analysis on Estrogen Receptor Agonism for Viability (AID 2283782);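 note: hit means loss of impedance signal meaning reduced cell growth or viability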
How it was run: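 Continuous-exposure impedance cell analysis uses T-47D cells in charcoal-stripped serum, eight 1:4 dilutions topping at 100 uM final, biological duplicate. Area under the growth curve at 80 h is fitted against DMSO baseline.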

Row | Compound | outcome | AC50
7 | N#Cc1ccc(N(CC(N)=O)CC(F)(F)F)cc1C(F)(F)F | inactive | –
8 | CCOP(=S)(OCC)SCSC(C)(C)C | – | 92.7 µM (active)
9 | CC(C)(c1ccccc1)c1ccc(O)cc1 | – | 50 µM (active) and 24.3 µM (active) and 88.6 µM (active)
10 | Cc1ccccc1[N+](=O)[O-] | inactive | –
11 | Nc1ccc(-c2ccc(N)cc2)cc1 | inactive | –
12 | Oc1ccc(C(c2ccc(O)cc2)(C(F)(F)F)C(F)(F)F)cc1 | – | 83.7 µM (active) and 72 µM (active) and 73.8 µM (active)
13 | O=C(NC(=O)c1cc(F)c(F)cc1Cl)Nc1cc(F)ccc1N1CCC(C(=O)O)CC1 | inactive | –
14 | Cc1ccc(O)c(C)c1 | inactive | –
15 | COc1ccc(O)c(C(C)(C)C)c1 | – | 64.6 µM (active)
16 | CN(C)c1nc(=O)n(C2CCCCC2)c(=O)n1C | inactive | –
17 | O=C(O)C(F)(F)C(F)(F)C(F)(F)C(F)(F)C(F)(F)F | inactive | –
18 | Clc1ccc(Cl)cc1 | inactive | –
19 | CCC(C)(c1ccc(O)cc1)c1ccc(O)cc1 | – | 87.5 µM (active) [middle of 4 runs]
20 | OCC(O)CO | inactive | –
21 | O=C(O)C(F)(F)C(F)(F)C(F)(F)C(F)(F)C(F)(F)C(F)(F)C(F)(F)C(F)(F)C(F)(F)F | – | 78.6 µM (active) and 125 µM (active)
22 | ClC1=C(Cl)[C@]2(Cl)[C@@H]3[C@@H](Cl)[C@H]4O[C@H]4[C@@H]3C1(Cl)C2(Cl)Cl | – | 73 µM (active)
23 | Cc1cc2c3c(c1)C(c1ccccc1)=N[C@@H](NC(=O)c1ccncc1)C(=O)N3CC2 | inactive | –
24 | Cc1cccc(C)c1N | inactive | –
25 | O=S(=O)(O)C(F)(F)C(F)(F)C(F)(F)C(F)(F)F | inactive | –
26 | Clc1ccc(C(c2ccccc2Cl)C(Cl)(Cl)Cl)cc1 (stereo unspecified) | – | 42.8 µM (active) and 53.5 µM (active) and 50.9 µM (active)
27 | ClC(Cl)=C(c1ccc(Cl)cc1)c1ccc(Cl)cc1 | – | 80.6 µM (active) and 29.5 µM (active) and 74.7 µM (active)
28 | CCCCCCCCCc1ccc(O)cc1 | – | 21.8 µM (active) and 25.4 µM (active) and 28.8 µM (active)
29 | O=S(=O)(O)C(F)(F)C(F)(F)C(F)(F)C(F)(F)C(F)(F)C(F)(F)F | inactive | –
30 | Sc1ccccc1 | inactive | –
31 | CC(c1ccc(O)cc1)(c1ccc(O)cc1)c1ccc(O)cc1 | – | 88.3 µM (active)
